# According to PubChem BioAssay AID1159580 (chemical genetic matrix, 2015):
# Out of some 5,500 compounds screened, about 2,000 (36%) were called active. Roughly 18% stayed inconclusive and do not appear here. Some of the results follow. Values without a mark were called inactive. Cut-off read from the data, not from the text of the source: active = normalized growth mostly below about 0.91 (no sharp cut-off); inconclusive = no clear call, values can overlap the other calls; inactive = mostly above about 0.92.
# Assay: chemical genetic growth profiling, strain panel (AID 1159580);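 note: tested at 20 µM; growth read once vehicle control cultures reached saturation at 30 °C; 1 = growth at the plate median or of vehicle wells; lower values mean less growth of the strain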
# Conditions: growth OD
# [1] = S. cerevisiae deletion strains, locus YAL040C, strain CLN3, hits give low values
# [2] = S. cerevisiae deletion strains, locus YCL061C, strain MRC1 (second series), hits give low values
# [3] = S. cerevisiae deletion strains, locus YER002W, strain NOP16, hits give low values
# [4] = S. cerevisiae deletion strains, locus YGR078C, strain PAC10, hits give low values
# [5] = S. cerevisiae deletion strains, locus YMR263W, strain SAP30, hits give low values
# [6] = S. cerevisiae deletion strains, locus YNL175C, strain NOP13, hits give low values
# [7] = S. cerevisiae deletion strains, locus YNL197C, strain WHI3, hits give low values
# [8] = S. cerevisiae deletion strains, locus YNL224C, strain SQS1, hits give low values
# [9] = S. cerevisiae deletion strains, locus YOR083W, strain WHI5 (second series), hits give low values
# [10] = S. cerevisiae deletion strains, locus YPL055C, strain LGE1, hits give low values
# [11] = S. cerevisiae deletion strains, locus YAL013W, strain DEP1, hits give low values
# [12] = S. cerevisiae deletion strains, locus YBR229C, strain ROT2, hits give low values
# [13] = S. cerevisiae deletion strains, locus YDL101C, strain DUN1, hits give low values
# [14] = S. cerevisiae deletion strains, locus YDR150W, strain NUM1, hits give low values
# [15] = S. cerevisiae deletion strains, locus YEL061C, strain CIN8, hits give low values
# [16] = S. cerevisiae deletion strains, locus YHR030C, strain SLT2, hits give low values
# [17] = S. cerevisiae deletion strains, locus YHR087W, strain rtc3, hits give low values
# [18] = S. cerevisiae deletion strains, locus YJR043C, strain POL32, hits give low values
# [19] = S. cerevisiae deletion strains, locus YJR075W, strain HOC1, hits give low values
# [20] = S. cerevisiae deletion strains, locus YLR039C, strain RIC1, hits give low values
# [21] = S. cerevisiae deletion strains, locus YLR058C, strain SHM2 (second series), hits give low values
# [22] = S. cerevisiae deletion strains, locus YLR085C, strain ARP6, hits give low values
# [23] = S. cerevisiae deletion strains, locus YLR262C, strain YPT6, hits give low values
# [24] = S. cerevisiae deletion strains, locus YML094W, strain GIM5, hits give low values
# [25] = S. cerevisiae deletion strains, locus YMR219W, strain ESC1, hits give low values
# [26] = S. cerevisiae deletion strains, locus YNL128W, strain TEP1, hits give low values
# [27] = S. cerevisiae deletion strains, locus YNL153C, strain GIM3, hits give low values
# [28] = S. cerevisiae deletion strains, locus YNL298W, strain CLA4 (second series), hits give low values
# [29] = S. cerevisiae deletion strains, locus YNL322C, strain KRE1, hits give low values
# [30] = S. cerevisiae deletion strains, locus YNR030W, strain Alg12, hits give low values
# [31] = S. cerevisiae deletion strains, locus YPR135W, strain CTF4, hits give low values
# [32] = S. cerevisiae deletion strains, locus YPL241C, strain CIN2, hits give low values
structure (smiles),measurement,setting,value
COc1ccccc1N1CCN(CCCCNC(=O)c2ccc3ccccc3c2)CC1,normalized growth,[1],0.951
same,normalized growth,[2],0.988
same,normalized growth,"S. cerevisiae deletion strains, locus YDR363W, strain ESC2, hits give low values",1.03
same,normalized growth,[3],0.996
same,normalized growth,[4],0.981
same,normalized growth,[5],0.978
same,normalized growth,"S. cerevisiae deletion strains, locus YMR307W, strain GAS1, hits give low values",0.995
same,normalized growth,[6],1.03
same,normalized growth,[7],1.01
same,normalized growth,[8],0.983
same,normalized growth,[9],1.06
same,normalized growth,[10],0.999
COc1ccccc1C1CCN(C(=O)c2ccc(F)cc2)CC1,normalized growth,[11],0.981
same,normalized growth,[12],0.986
same,normalized growth,"S. cerevisiae deletion strains, locus YCL061C, strain MRC1, hits give low values",0.989
same,normalized growth,[13],0.994
same,normalized growth,"S. cerevisiae deletion strains, locus YDL134C, strain PPH21, hits give low values",0.983
same,normalized growth,[14],0.988
same,normalized growth,[15],0.965
same,normalized growth,[4],0.982
same,normalized growth,[16],0.754
same,normalized growth,[17],1.01
same,normalized growth,[18],0.987
same,normalized growth,[19],1
same,normalized growth,[20],1.03
same,normalized growth,[21],0.981
same,normalized growth,[22],0.901
same,normalized growth,[23],1.01
same,normalized growth,[24],0.944
same,normalized growth,[25],0.976
same,normalized growth,[5],0.994
same,normalized growth,[26],0.986
same,normalized growth,[27],0.989
same,normalized growth,[28],0.982
same,normalized growth,[29],0.978
same,normalized growth,[30],0.967
same,normalized growth,"S. cerevisiae deletion strains, locus YOL006C, strain TOP1, hits give low values",0.852
same,normalized growth,[10],0.926
same,normalized growth,[31],0.975
COc1ccccc1C1CCN(Cc2ccc3ccccc3c2)CC1,normalized growth,[11],0.981
same,normalized growth,[12],0.965
same,normalized growth,[13],0.973
same,normalized growth,[14],1
same,normalized growth,[15],0.915
same,normalized growth,[4],0.986
same,normalized growth,[16],0.529 (active)
same,normalized growth,[17],0.987
same,normalized growth,[18],1.01
same,normalized growth,[19],0.99
same,normalized growth,[20],0.98
same,normalized growth,[21],0.985
same,normalized growth,[22],0.91
same,normalized growth,[23],0.904
same,normalized growth,[24],0.885
same,normalized growth,[25],1
same,normalized growth,[5],1.01
same,normalized growth,[27],0.962
same,normalized growth,[28],0.888
same,normalized growth,[29],0.989
same,normalized growth,[30],0.963
same,normalized growth,[10],1.02
same,normalized growth,[32],0.911
same,normalized growth,[31],0.773
same,normalized growth,"S. cerevisiae strains, strain wild type, hits give low values",0.885 (active)
Nc1cc(Cl)c(NC2=NCCN2)c(Cl)c1,normalized growth,[1],0.982
same,normalized growth,[2],1
same,normalized growth,[3],1
same,normalized growth,"S. cerevisiae deletion strains, locus YGR229C, strain SMI1, hits give low values",1.01
same,normalized growth,[19],0.998
same,normalized growth,[26],1
same,normalized growth,[27],0.987
same,normalized growth,[6],1.02
same,normalized growth,[7],1
same,normalized growth,[8],1.02
same,normalized growth,[9],1.04
same,normalized growth,[32],1
